Results reported in PubChem BioAssay (NCI).
“And” between values parts separate entries of the source, which are not always exact repeats. Equal entries are not always repeated. This is part of a sample that, as a whole, favours compounds with a hit. Of some 83,000 tested, about 20% had one in any assay.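 Negative percent growth values reflect cell death: -40 means 40% of the cells present at the start died, and -100 means all died.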 The source made the active and inactive calls. The calls were made as follows: active = growth percent below 10; inactive = the rest.

Legend:
Assay in all cases: NCI-60 one-dose screen, 48 h (100 = growth as untreated, 0 = no growth, -100 = all killed)
Settings in all cases: 10 µM unless noted
[1] = tested on: DU-145 prostate
[2] = tested on: K-562 leukemia
[3] = tested on: MALME-3M melanoma
[4] = tested on: MDA-MB-231 breast
[5] = tested on: RXF 393 renal
[6] = tested on: SF-268 CNS
[7] = tested on: SF-295 CNS
[8] = tested on: SF-539 CNS
[9] = tested on: UACC-257 melanoma
[10] = tested on: M14 melanoma
[11] = tested on: HCT-15 colon
[12] = tested on: HT29 colon
[13] = tested on: SNB-75 CNS
[14] = tested on: SNB-19 CNS
[15] = tested on: U251 CNS
[16] = tested on: PC-3 prostate
[17] = tested on: SK-MEL-5 melanoma
[18] = tested on: UACC-62 melanoma
[19] = tested on: LOX IMVI melanoma
[20] = tested on: SK-MEL-28 melanoma

Row | SMILES | growth [1] | growth [2] | growth [3] | growth [4] | growth [5] | growth [6] | growth [7] | growth [8] | growth [9] | growth [10] | growth [11] | growth [12] | growth [13] | growth [14] | growth [15] | growth [16] | growth [17] | growth [18] | growth [19] | growth [20]
1 | CN(C)CCCNC1=C(Cl)C(=O)c2ccccc2C1=O | 75.2% (inactive) and 31.7% (inactive) | -46.7% (active) and -23.9% (active) | -82.7% (active) and -88.9% (active) | 69.6% (inactive) and 41.9% (inactive) | 122% (inactive) and 2.27% (active) | 102% (inactive) and 75% (inactive) | 87% (inactive) and 72.2% (inactive) | 102% (inactive) and 101% (inactive) | 28.4% (inactive) and -96.6% (active) | -87% (active) and -99.1% (active) | -62.2% (active) and -49.3% (active) | -26% (active) and -31.7% (active) | 64.1% (inactive) and 47.8% (inactive) | 53.1% (inactive) and -9.85% (active) | -63% (active) and -94.2% (active) | 56.8% (inactive) and 53.6% (inactive) | -94.2% (active) and -100% (active) | 28.6% (inactive) and -13.8% (active) | -43.5% (active) | 83.2% (inactive) and 83.7% (inactive)
2 | COc1cc2c(c(OC)c1OC)-c1ccc(OC)c(=O)cc1[C@@H](NC(C)=O)CC2 | -26.3% (active) and 0.564% (active) and -28.6% (active) | 9.04% (active) and 10.4% (inactive) and -25.7% (active) | 45.1% (inactive) and 43.1% (inactive) and 39% (inactive) | 16.3% (inactive) and -21.5% (active) and -9.65% (active) | 34% (inactive) and 33.7% (inactive) and 15.3% (inactive) | 33.5% (inactive) and 27.5% (inactive) and 35.1% (inactive) | 2.25% (active) and 12.5% (inactive) and 7.89% (active) | -9.65% (active) and -24.7% (active) and -10.6% (active) | 76.9% (inactive) and 66.3% (inactive) and 24.9% (inactive) | 2.32% (active) and -7.49% (active) and 1.7% (active) | 12.2% (inactive) and 8.71% (active) and 3.71% (active) | 9.16% (active) and 7.29% (active) and -16.8% (active) | 35.6% (inactive) and 76.6% (inactive) and 19.3% (inactive) | 39.5% (inactive) and 30.5% (inactive) and 19% (inactive) | 22.5% (inactive) and 14.1% (inactive) and 19% (inactive) | 25.6% (inactive) and 20.7% (inactive) and 7.6% (active) | -59.8% (active) and -36.1% (active) and -32% (active) | 36.9% (inactive) and 40.9% (inactive) and 19.1% (inactive) | 15.7% (inactive) and 18.9% (inactive) and 26.5% (inactive) | 64.5% (inactive) and 62.4% (inactive)
3 | NC(=S)NN=C1CCC(C2CCCCC2)CC1 (stereo not given) | 96.7% (inactive) and 103% (inactive) | 89.9% (inactive) and 89.5% (inactive) | 90.6% (inactive) | 94.6% (inactive) and 93.6% (inactive) | 92.3% (inactive) and 92.9% (inactive) | 89.9% (inactive) and 102% (inactive) | 93% (inactive) and 87.7% (inactive) | 97.1% (inactive) and 82.8% (inactive) | 66.4% (inactive) and 66.9% (inactive) | 92.2% (inactive) and 85% (inactive) | 61.9% (inactive) and 66.1% (inactive) | 90% (inactive) and 79.7% (inactive) | 76.4% (inactive) and 92.8% (inactive) | 96% (inactive) and 102% (inactive) | 93.7% (inactive) and 95.1% (inactive) | 89% (inactive) and 74.1% (inactive) | 87.3% (inactive) and 87.8% (inactive) | 79.6% (inactive) and 88.3% (inactive) | 99.8% (inactive) | 91.5% (inactive) and 110% (inactive)
4 | CCCCCn1sc(=O)n(Cc2ccc(CNC(=O)C(C)c3ccc(CC(C)C)cc3)cc2)c1=O (stereo not given) | 99.9% (inactive) and -93.4% (active) | 2.12% (active) | 99.8% (inactive) and -72.1% (active) | 93.3% (inactive) and -54.7% (active) | -91.7% (active) | 94.5% (inactive) and -59.7% (active) | 94.3% (inactive) and 47.1% (inactive) | 93.6% (inactive) and -92.8% (active) | 96.7% (inactive) and -19.5% (active) | 95.2% (inactive) and -67.6% (active) | 101% (inactive) and -35% (active) | 112% (inactive) and -52.1% (active) | 94.3% (inactive) and -20.9% (active) | 98.7% (inactive) and 43.3% (inactive) | 87.4% (inactive) and 8.32% (active) | 93.7% (inactive) and -64.4% (active) | 101% (inactive) and -89.2% (active) | 96.9% (inactive) and -65.1% (active) | 104% (inactive) and -92.7% (active) | 107% (inactive) and -52.5% (active)
5 | O=C(Nc1cccc(-n2ccc3c(NC(=O)c4ccccc4)nccc32)c1)c1ccc(Cl)c(C(F)(F)F)c1 | -36% (active) and 61.6% (inactive) | 2.58% (active) and 27.6% (inactive) | -35.4% (active) | -11.2% (active) and 81.4% (inactive) | -89.4% (active) and 94.8% (inactive) | -44.1% (active) | -53.7% (active) and 38.4% (inactive) | -66% (active) and 52.8% (inactive) | 65.2% (inactive) | -29.6% (active) and 64% (inactive) | -15.1% (active) and 34.3% (inactive) | 43% (inactive) | 16% (inactive) and 84.4% (inactive) | 13.8% (inactive) and 55.4% (inactive) | 43.4% (inactive) | -30.6% (active) and 51.1% (inactive) | -92.4% (active) and 57.4% (inactive) | 5.48% (active) and 54.1% (inactive) | -80.3% (active) and 18.4% (inactive) | -38.9% (active) and 79.8% (inactive)
6 | CC1CCCC(=O)O1 (stereo not given) | 106% (inactive) and 107% (inactive) | 104% (inactive) and 108% (inactive) | 104% (inactive) | 103% (inactive) and 111% (inactive) | 101% (inactive) and 112% (inactive) | 102% (inactive) and 111% (inactive) | 99.5% (inactive) and 102% (inactive) | 100% (inactive) and 94.7% (inactive) | 104% (inactive) and 98.9% (inactive) | 101% (inactive) and 105% (inactive) | 94.8% (inactive) and 99.7% (inactive) | 106% (inactive) and 99.8% (inactive) | 83.3% (inactive) and 95.6% (inactive) | 111% (inactive) | 102% (inactive) and 104% (inactive) | 96.2% (inactive) and 95.1% (inactive) | 102% (inactive) and 108% (inactive) | 109% (inactive) and 101% (inactive) | 96.3% (inactive) and 97.2% (inactive) | 99.5% (inactive) and 113% (inactive)
7 | Oc1nc(NCCc2ccccc2)sc1/C=C1\C=Nc2ncccc21 | 15.3% (inactive) and 20.7% (inactive) | 28.5% (inactive) and 29.9% (inactive) | 44.8% (inactive) and 30.6% (inactive) | 25.9% (inactive) and 25.5% (inactive) | -30.1% (active) and -20.2% (active) | 8.87% (active) and 10.4% (inactive) | 18.7% (inactive) and 22.6% (inactive) | -37.2% (active) and 0.397% (active) | -1.71% (active) and 14.6% (inactive) | 31.7% (inactive) and 29.9% (inactive) | 33.5% (inactive) and 36.5% (inactive) | 27.8% (inactive) and 30.6% (inactive) | -13.3% (active) and -10.9% (active) | 12.1% (inactive) | 7.63% (active) and 15.8% (inactive) | 19.2% (inactive) and 25.9% (inactive) | -0.16% (active) and 14.5% (inactive) | -1.3% (active) and -1.44% (active) | 8.25% (active) and 16.3% (inactive) | 0.815% (active) and 16% (inactive)
8 | CC1=C[C@H]2c3c(c(O)c(O)c4oc5cc(O)cc(O)c5c(=O)c34)[C@H](c3cc(O)c(O)c4oc5cc(O)cc(O)c5c(=O)c34)[C@H]2C(C)(C)C1 | 22.6% (inactive) and -4.25% (active) | 2.32% (active) | 10.8% (inactive) and -30.5% (active) | -7.38% (active) and -58.3% (active) | -4.11% (active) | 10.3% (inactive) and -12.3% (active) | -47.5% (active) and -27.1% (active) | -33.5% (active) and -26.5% (active) | 21% (inactive) and 0.565% (active) | -9.96% (active) and -19.6% (active) | 15.4% (inactive) and 3.72% (active) | -1.98% (active) and -20.8% (active) | 24.1% (inactive) and -10.6% (active) | 13.3% (inactive) and -11.3% (active) | 0.997% (active) and -15.3% (active) | 14.4% (inactive) and -26.9% (active) | -84.2% (active) and -98.1% (active) | -43.1% (active) and -68.9% (active) | -93.9% (active) and -100% (active) | 10.3% (inactive) and -22.8% (active)
